Values joined by “and” are separate entries in the source; they are usually repeats but may differ in a detail not shown here. Identical values can stand only once. Counter-ions that a name gives are not always drawn. ± gives the standard deviation of the averaged measurements. In all, about 1,800 compounds were measured (“GFP- (p16Ink4a-) cell count relative to negative-control wells”: median about 0.99, lowest 2% from about 0.5 on). What follows is part of a selection rich in the lowest values, with near analogues and random picks from the rest.
What follows are compounds tested on mouse p16Ink4a+/- lung fibroblasts (INKBRITE, bleomycin-injured) (assay: GFP- (p16Ink4a-) cell count relative to negative-control wells (fold of vehicle); higher = more p16Ink4a- cells surviving). Settings: 1 µM; 3 days.
In the case of `COC(=O)C1=C(C#N)N=C(C)/C(=C(\O)OC(C)C)C1c1cccc([N+](=O)[O-])c1` (centres undefined) [Nilvadipine], the GFP- is reported as 0.683.
`O=S(=O)(c1ccccc1)N(CC(F)(F)F)c1ccc(C(O)(C(F)(F)F)C(F)(F)F)cc1` gave a GFP- of 0.972.
`CNC(=O)c1ccccc1Nc1nc(Nc2ccc(N3CCOCC3)cc2OC)ncc1Cl` was tested, and the GFP- was 0.742.
`CN1CCOC(c2ccccc2)c2ccccc2C1` (stereo not drawn) [Nefopam] showed a GFP- of 1.1.
`Cc1nc(NC(=O)N2CCC[C@H]2C(N)=O)sc1-c1ccnc(C(C)(C)C(F)(F)F)c1` showed a GFP- of 0.875.
For `O=C(/C=C/c1ccc(CN(CCO)CCc2c[nH]c3ccccc23)cc1)NO` [Dacinostat], the GFP- was 0.556 ± 0.066.
In the case of `Nc1ccccc1NC(=O)c1ccc(CNC(=O)OCc2cccnc2)cc1` [Entinostat], the GFP- is reported as 0.641 ± 0.022.
Work on `CN(NC(=O)CC(=O)NN(C)C(=S)c1ccccc1)C(=S)c1ccccc1` [Elesclomol] yielded a GFP- of 0.277.
`Nc1ccccc1NC(=O)c1ccc(CNc2nccc(-c3cccnc3)n2)cc1` [Mocetinostat] showed a GFP- of 0.436 ± 0.22.
Work on `CC(C(=O)O)c1ccc2c(c1)CC(=O)c1ccccc1S2` (stereo not drawn) [Zaltoprofen] yielded a GFP- of 1.01.
For `C[C@H](NC(=O)[C@@H](O)c1cc(F)cc(F)c1)C(=O)N[C@@H]1C(=O)N(C)c2ccccc2-c2ccccc21`, the GFP- was 0.963.
In the case of `C=CCc1ccc(O)c(-c2cc(CC=C)ccc2O)c1` [Magnolol], the GFP- is reported as 0.993.
For `Cc1[nH]c2ccccc2c1CCNCc1ccc(/C=C/C(=O)NO)cc1` [Panobinostat], the GFP- was 0.50294 ± 0.0002.
For `C#Cc1cccc(Nc2ncnc3cc(OCCOC)c(OCCOC)cc23)c1` [Erlotinib], the GFP- was 0.287.
Work on `CC1=C(C(=O)OC2CCCCC2)C(c2ccc([N+](=O)[O-])cc2)C2=C(O)CC(C)(C)CC2=N1` (centres undefined) yielded a GFP- of 0.82.
Compound `COc1ccc(-c2ccc3ncc4c(c3c2)n(-c2ccc(N3CCNCC3)c(C(F)(F)F)c2)c(=O)n4C)cn1` has a GFP- of 0.4.
With `COc1ccc(-c2nc(N3CCOCC3)c3sc(CN(C)c4ncc(C(=O)NO)cn4)cc3n2)cn1` [Fimepinostat] the GFP- was 0.491 ± 0.025.
Work on `CCO/C(O)=C1\C(C)=NC(C)=C(C(=O)OC)C1c1cccc([N+](=O)[O-])c1` (stereo not drawn) [Nitrendipine] yielded a GFP- of 1.18.
`CC1CNc2c(cccc2S(=O)(=O)N[C@@H](CCCN=C(N)N)C(=O)N2CC[C@@H](C)C[C@@H]2C(=O)O)C1` (stereo partly drawn) [Argatroban] was tested, and the GFP- was 1.09.
In the case of `Cc1ccc(-n2nc(C)c(N=Nc3cccc(-c4cccc(C(=O)O)c4)c3O)c2O)cc1C` [Eltrombopag], the GFP- is reported as 0.82.
Work on `CCCCc1ncc(/C=C(\Cc2cccs2)C(=O)O)n1Cc1ccc(C(=O)O)cc1` [Eprosartan] yielded a GFP- of 0.961.
With `CCCCN1CCCCC1C(=O)Nc1c(C)cccc1C` (centres undefined) [Bupivacaine] the GFP- was 1.13.
In the case of `Cn1cc(C2=C(c3ccc(Cl)cc3Cl)C(=O)NC2=O)c2ccccc21`, the GFP- is reported as 0.845.
With `COc1ccc2c(c1)c(CC(=O)N1CCOCC1)c(C)n2C(=O)c1ccc(Cl)cc1` the GFP- was 1.15.
For `Cc1ccc(S(=O)(=O)c2ccc([N+](=O)[O-])o2)cc1`, the GFP- was 0.415.
`Cc1c(-c2ccccc2)oc2c(C(=O)OCCN3CCCCC3)cccc2c1=O` [Flavoxate] showed a GFP- of 1.1.
For `CCC[C@@H]1C[C@@H](C(=O)N[C@H](C(C)Cl)[C@H]2O[C@H](SC)[C@H](O)[C@@H](O)[C@H]2O)N(C)C1` (some centres undefined) [Clindamycin HCl], the GFP- was 0.865 and 1.15.
In the case of `O=C(O)C1=CO[C@@H](O[C@@H]2O[C@H](CO)[C@@H](O)[C@H](O)[C@H]2O)[C@@H]2C(CO)=CC[C@H]12` [Geniposidic acid], the GFP- is reported as 1.05.
`CCOc1ccn(-c2ccc(F)cc2)c(=O)c1C(=O)Nc1ccc(Oc2ccnc(N)c2Cl)c(F)c1` showed a GFP- of 0.736.
With `Cc1ccc(S(=O)(=O)/C=C/C#N)cc1` the GFP- was 0.854.
Work on `C[C@]12CC[C@@H]3c4ccc(O)cc4C[C@@H](CCCCCCCCCS(=O)CCCC(F)(F)C(F)(F)F)[C@H]3[C@@H]1CC[C@@H]2O` (stereo partly drawn) [Fulvestrant] yielded a GFP- of 1.15.
`Nc1cc(C(F)(F)F)c(-c2cc(N3CCOCC3)nc(N3CCOCC3)n2)cn1` [Buparlisib] was tested, and the GFP- was 0.719.
With `CC(C)=CCC[C@](C)(O[C@@H]1O[C@H](CO[C@@H]2OC[C@@H](O)[C@H](O)[C@H]2O)[C@@H](O)[C@H](O)[C@H]1O)[C@H]1CC[C@]2(C)[C@@H]1[C@H](O)C[C@@H]1[C@@]3(C)CC[C@H](O[C@@H]4O[C@H](CO)[C@@H](O)[C@H](O)[C@H]4O)C(C)(C)[C@@H]3CC[C@]12C` [Gynostemma Extract] the GFP- was 1.07.
In the case of `Cc1coc2c1C(=O)C(=O)c1c-2ccc2c(C)cccc12` [Tanshinone I], the GFP- is reported as 1.03.
`C#Cc1cccc(Nc2ncnc3cc(OC)c(OCCCCCCC(=O)NO)cc23)c1` gave a GFP- of 1.01 ± 0.091.
`O=C(Nc1ccccc1-c1cn2c(CN3CCNCC3)csc2n1)c1cnc2ccccc2n1` was tested, and the GFP- was 0.752 and 0.432.
In the case of `Cc1ccc(NC(=O)C2(c3ccc4c(c3)OC(F)(F)O4)CC2)nc1-c1cccc(C(=O)O)c1` [Lumacaftor], the GFP- is reported as 0.94.
`CC(=O)O[C@H]1C(=O)[C@@]2(C)C([C@H](OC(=O)c3ccccc3)[C@]3(O)C[C@H](OC(=O)[C@H](O)[C@@H](NC(=O)c4ccccc4)c4ccccc4)C(C)=C1C3(C)C)[C@]1(OC(C)=O)CO[C@@H]1C[C@@H]2O` (some centres undefined) [Taxol, Paclitaxel] showed a GFP- of 0.505.
For `Cn1c(=O)cc(N2CCC[C@@H](N)C2)n(Cc2cc(F)ccc2C#N)c1=O` [Trelagliptin], the GFP- was 0.941.
For `CN1CCCC(n2nc(Cc3ccc(Cl)cc3)c3ccccc3c2=O)CC1` (centres undefined) [Azelastine, Azelastine Hydrochloride], the GFP- was 1.
With `CC1(C)SC2C(NC(=O)[C@H](NC(=O)N3CCNC3=O)c3ccccc3)C(=O)N2C1C(=O)O` (stereo partly drawn) [Azlocillin sodium salt] the GFP- was 0.956.
Work on `N[C@H]1C[C@@H]1c1ccc(-c2cccc(O)c2)cc1` yielded a GFP- of 1.01 ± 0.044.
For `Cc1ccc(NC(=O)c2ccc(CN3CCN(C)CC3)cc2)cc1Nc1nccc(-c2cccnc2)n1` [Imatinib, Imatinib Mesylate], the GFP- was 1.04 and 0.966.
For `O=C(NCc1ccccc1)c1csc(Nc2ccncn2)n1` [Thiazovivin], the GFP- was 1.04.
